Assay in all cases: protein-binding microarray (PBM); PBM: ~300 nM protein, 6 mM HEPES pH 7.8, 80 mM KCl, 0.5 mM EDTA, 0.5 mM EGTA, 6% glycerol, 35 ng/ul poly-dIdC, 1% milk, 1 h, room temperature; Ap Aiptasia and Nv Nematostella (sea anemones) / Co Capsaspora / Aq Amphimedon (sponge) / Dm Drosophila / Hu human; RHD is the Rel homology domain; high values mean tight binding
Holding throughout (settings): dsDNA, one strand shown

The target in assay [1] is T1, GST-Ap-NF-kB RHD (Exaiptasia pallida (Aiptasia), UniProt A0A913YAJ5 2-422).
T1 sequence: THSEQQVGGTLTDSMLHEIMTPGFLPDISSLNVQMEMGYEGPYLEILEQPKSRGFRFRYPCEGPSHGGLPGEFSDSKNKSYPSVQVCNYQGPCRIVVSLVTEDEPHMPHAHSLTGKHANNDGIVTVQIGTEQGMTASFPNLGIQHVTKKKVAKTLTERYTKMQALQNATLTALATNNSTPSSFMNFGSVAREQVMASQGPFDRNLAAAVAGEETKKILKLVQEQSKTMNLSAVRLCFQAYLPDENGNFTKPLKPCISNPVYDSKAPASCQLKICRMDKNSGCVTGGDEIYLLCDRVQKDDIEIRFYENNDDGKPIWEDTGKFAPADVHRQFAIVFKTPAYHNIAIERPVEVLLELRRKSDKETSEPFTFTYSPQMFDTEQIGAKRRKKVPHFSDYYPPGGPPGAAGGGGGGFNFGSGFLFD

Assay [2] has as its target T2, GST-Nv-NF-kB (Cys allele) (Nematostella vectensis, UniProt E5G601 2-411).
T2 sequence: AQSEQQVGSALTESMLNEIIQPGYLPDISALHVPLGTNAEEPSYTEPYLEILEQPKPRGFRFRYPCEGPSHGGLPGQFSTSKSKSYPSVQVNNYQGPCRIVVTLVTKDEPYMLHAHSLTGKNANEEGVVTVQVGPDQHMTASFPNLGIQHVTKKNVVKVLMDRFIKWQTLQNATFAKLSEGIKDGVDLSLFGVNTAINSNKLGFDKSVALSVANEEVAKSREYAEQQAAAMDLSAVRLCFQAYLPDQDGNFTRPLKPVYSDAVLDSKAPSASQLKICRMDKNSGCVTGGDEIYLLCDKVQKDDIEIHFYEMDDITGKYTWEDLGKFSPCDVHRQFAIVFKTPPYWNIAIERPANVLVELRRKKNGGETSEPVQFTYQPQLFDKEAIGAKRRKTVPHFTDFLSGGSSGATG

For assay [3], the target named is T3, GST-Co-NF-kB (Capsaspora owczarzaki, UniProt F1ARL5 200-546).
T3 sequence: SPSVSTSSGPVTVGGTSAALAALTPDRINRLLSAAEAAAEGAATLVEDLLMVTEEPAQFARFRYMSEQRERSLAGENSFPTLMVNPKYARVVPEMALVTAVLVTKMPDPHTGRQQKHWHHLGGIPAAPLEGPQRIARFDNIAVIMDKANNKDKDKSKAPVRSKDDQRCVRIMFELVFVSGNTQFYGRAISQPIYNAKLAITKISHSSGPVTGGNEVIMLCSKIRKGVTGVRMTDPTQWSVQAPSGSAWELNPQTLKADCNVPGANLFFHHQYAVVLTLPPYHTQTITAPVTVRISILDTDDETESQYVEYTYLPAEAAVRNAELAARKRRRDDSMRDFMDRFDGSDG

In assay [4] the target is T4, GST-Dm-Relish (Drosophila melanogaster, UniProt Q94527 99-473).
T4 sequence: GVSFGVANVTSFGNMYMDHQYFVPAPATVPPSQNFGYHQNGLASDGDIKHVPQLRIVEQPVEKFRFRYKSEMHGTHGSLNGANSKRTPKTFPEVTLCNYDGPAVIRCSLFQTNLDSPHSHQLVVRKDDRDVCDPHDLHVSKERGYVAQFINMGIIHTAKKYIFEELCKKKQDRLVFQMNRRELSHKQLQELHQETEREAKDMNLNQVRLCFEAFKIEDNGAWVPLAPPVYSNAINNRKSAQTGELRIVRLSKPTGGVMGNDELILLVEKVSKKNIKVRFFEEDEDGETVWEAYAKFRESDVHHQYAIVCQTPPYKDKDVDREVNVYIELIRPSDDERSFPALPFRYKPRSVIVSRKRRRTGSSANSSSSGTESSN

In assay [5] the target is T5, GST-Aq-NF-kB (Amphimedon queenslandica, UniProt A9Y5G7 2-389).
T5 sequence: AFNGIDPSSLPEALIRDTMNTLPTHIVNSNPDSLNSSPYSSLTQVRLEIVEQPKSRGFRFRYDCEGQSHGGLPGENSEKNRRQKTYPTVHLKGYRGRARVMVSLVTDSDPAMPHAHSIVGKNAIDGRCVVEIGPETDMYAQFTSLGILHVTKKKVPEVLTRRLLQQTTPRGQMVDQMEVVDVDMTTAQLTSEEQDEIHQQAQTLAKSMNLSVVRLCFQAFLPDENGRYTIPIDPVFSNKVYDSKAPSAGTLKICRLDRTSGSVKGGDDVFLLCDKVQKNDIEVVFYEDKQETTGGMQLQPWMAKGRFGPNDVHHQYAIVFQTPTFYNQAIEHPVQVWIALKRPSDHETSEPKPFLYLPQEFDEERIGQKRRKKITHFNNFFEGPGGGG

The text below walks through data of publication PMC5700166.

Regarding “CCGATTAACATCAGGACTCTCCCTGATGTTAATCGGGTCTTGATTCGCTTGACGCTGCTG”, the binding signal in assay [1] came to 3.59 z-score; in assay [2], 5.02 z-score; in assay [3] it was 1.1 z-score; in assay [4], 2.07 z-score; in assay [5], 7.56 z-score.

For the sequence “CCGATTAACATCAGGGGTTCACCTGATGTTAATCGGGTCTTGATTCGCTTGACGCTGCTG”, the binding signal in assay [1] worked out at 3.84 z-score; in assay [2], 2.71 z-score; in assay [3], 1.45 z-score; in assay [4] it was 8.89 z-score; in assay [5], 4.82 z-score.

Regarding “CCGATTAACATCAGGGTGTTTTATGATGTTAATCGGGTCTTGATTCGCTTGACGCTGCTG”, the binding signal turned out to be 2.75 z-score in assay [1]; 2.67 z-score in assay [2]; 1.55 z-score in assay [3]; 3.11 z-score in assay [4]; 4.69 z-score in assay [5].

Regarding “CCGATTAACATCACCCGTTTCCCTGATGTTAATCGGGTCTTGATTCGCTTGACGCTGCTG”, the binding signal in assay [1] worked out at 2.8 z-score; in assay [2] it was 3.24 z-score; in assay [3], 3.33 z-score; in assay [4], 1.19 z-score; in assay [5] it was 3.03 z-score.

Consider “CCGATTAACATCACAACACCCCCTGATGTTAATCGGGTCTTGATTCGCTTGACGCTGCTG”, for which the binding signal in assay [1] was 5.03 z-score; in assay [2] it was 3.99 z-score; in assay [3], 3.14 z-score; in assay [4] it was 4.4 z-score; in assay [5], 4.65 z-score.

“CCGATTAACATCAAATATACCCCTGATGTTAATCGGGTCTTGATTCGCTTGACGCTGCTG”: the binding signal in assay [1] was found to be 4.01 z-score; in assay [2] it was 3.4 z-score; in assay [3], 5.87 z-score; in assay [4] it was 2.64 z-score; in assay [5], 4.15 z-score.

Consider “CCGATTAACATCAACACCCCCCCTGATGTTAATCGGGTCTTGATTCGCTTGACGCTGCTG”, for which the binding signal is 5.32 z-score in assay [1]; 4.06 z-score in assay [2]; 5.33 z-score in assay [3]; 5.81 z-score in assay [4]; 4.43 z-score in assay [5].

Take “CCGATTAACATCACAACCCCCCCTGATGTTAATCGGGTCTTGATTCGCTTGACGCTGCTG”: the binding signal is 5.55 z-score in assay [1]; 3.59 z-score in assay [2]; 3.83 z-score in assay [3]; 6.16 z-score in assay [4]; 4.6 z-score in assay [5].

Consider “CCGATTAACATCAGAACTTTCCCTGATGTTAATCGGGTCTTGATTCGCTTGACGCTGCTG”, for which the binding signal turned out to be 4.2 z-score in assay [1]; 6.87 z-score in assay [2]; 3.78 z-score in assay [3]; 2.67 z-score in assay [4]; 7.19 z-score in assay [5].

Regarding “CCGATTAACATCACCGCCCCACGTGATGTTAATCGGGTCTTGATTCGCTTGACGCTGCTG”, the binding signal is 1.95 z-score in assay [1]; 1.73 z-score in assay [2]; 1.4 z-score in assay [3]; 1.95 z-score in assay [4]; 1.28 z-score in assay [5].

“CCGATTAACATCAGGGACTCCCATGATGTTAATCGGGTCTTGATTCGCTTGACGCTGCTG”: the binding signal in assay [1] is 5.29 z-score; in assay [2] it was 4.05 z-score; in assay [3], 1.08 z-score; in assay [4], 9.01 z-score; in assay [5] it was 4.46 z-score.

As for “CCGATTAACATCAGGAAGTTCCCTGATGTTAATCGGGTCTTGATTCGCTTGACGCTGCTG”, the binding signal in assay [1] stood at 4.78 z-score; in assay [2], 5.36 z-score; in assay [3], 2.57 z-score; in assay [4], 4.82 z-score; in assay [5] it was 7.74 z-score.

For the sequence “CCGATTAACATCAGGGGGGGACCTGATGTTAATCGGGTCTTGATTCGCTTGACGCTGCTG”, the binding signal in assay [1] amounted to 7.43 z-score; in assay [2], 4.15 z-score; in assay [3] it was 5.99 z-score; in assay [4] it was 4.96 z-score; in assay [5], 5.51 z-score.

Consider “CCGATTAACATCAGAATTGCCCCTGATGTTAATCGGGTCTTGATTCGCTTGACGCTGCTG”, for which the binding signal in assay [1] was determined as 2.58 z-score; in assay [2], 3.54 z-score; in assay [3] it was 1.95 z-score; in assay [4] it was 1.75 z-score; in assay [5], 3.86 z-score.
